Reference: PubChem BioAssay (Tox21)
Where “and” joins values, the source holds several entries; their conditions need not be identical. Identical values can stand only once. Results filed as inconclusive are left out. Where a call stands in place of a potency, no number is given. Some compounds were tested as several samples or in several runs, with calls that do not always agree. Calls of active or inactive are those of the source. Unless noted, calls follow the shape of the dose curve; as a rule, active = well fitted curve in the direction sought with a large enough effect in the repeat runs; inconclusive = weak or mixed curves; inactive = no such curve, though single readings can be large; an effect the other way counts as inactive or inconclusive.

Tests used:
[1] = qHTS assay to identify small molecule antagonists of the glucocorticoid receptor (GR) signaling pathway - cell viability counter screen (AID 720693); also: nearly all actives have a fitted effect of over 55% in size; also: potency is read from the fitted curve at half-maximal effect
[2] = qHTS assay for identifying genotoxic compounds that show differential cytotoxicity against isogenic chicken DT40 cell lines with known DNA damage response pathways - wild type cell line (AID 743012); also: nearly all actives have a fitted effect of over 60% in size; also: potency is read from the fitted curve at half-maximal effect
Method in brief: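 Wild-type DT40 cells (300/well) exposed to compounds for 40 hours at 37 C/5% CO2. Viability read by CellTiter-Glo luminescence after 30 min at room temperature.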

[3] = qHTS assay for identifying genotoxic compounds that show differential cytotoxicity against isogenic chicken DT40 cell lines with known DNA damage response pathways - Rev3 mutant cell line (AID 743014); also: nearly all actives have a fitted effect of over 55% in size; also: potency is read from the fitted curve at half-maximal effect
[4] = qHTS assay for identifying genotoxic compounds that show differential cytotoxicity against isogenic chicken DT40 cell lines with known DNA damage response pathways - Rad54/Ku70 mutant cell line (AID 743015); also: nearly all actives have a fitted effect of over 60% in size; also: potency is read from the fitted curve at half-maximal effect
[5] = qHTS assay to identify small molecule antagonists of the androgen receptor (AR) signaling pathway using the MDA cell line - cell viability counter screen (AID 743041; also: nearly all actives have a fitted effect of over 45% in size; also: potency is read from the fitted curve at half-maximal effect)
Method in brief: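 Same-well cytotoxicity was assessed by CellTiter-Fluor in MDA-kb2 AR-luc cells after 16 h of compound treatment under R1881 agonism.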

[6] = qHTS assay to identify small molecule antagonists of the androgen receptor (AR) signaling pathway - cell viability counter screen (AID 743033; also: nearly all actives have a fitted effect of over 45% in size; also: potency is read from the fitted curve at half-maximal effect)
[7] = target: Androgen receptor (Homo sapiens) (UniProt P10275); assay: qHTS assay to identify small molecule agonists of the androgen receptor (AR) signaling pathway using the MDA cell line (AID 743040; also: nearly all actives have a fitted effect of over 20% in size)
Method in brief: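 Human breast carcinoma MDA-kb2 reporter cells (MMTV-luc, AR/GR elements) were treated for 16 h at 37C in 0% CO2 following a 5 h settling period. Signal was quantified by ONE-Glo luminescence.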

[8] = target: Androgen receptor (Homo sapiens) (UniProt P10275); assay: qHTS assay to identify small molecule antagonists of the androgen receptor (AR) signaling pathway using the MDA cell line (AID 743042; also: nearly all actives have a fitted effect of over 55% in size; also: potency is read from the fitted curve at half-maximal effect)
Method in brief: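 MDA-kb2 breast carcinoma cells carrying MMTV-luciferase (AR/GR responsive) were co-treated with compounds and the agonist R1881 for 16 h at 37C. Inhibition read as ONE-Glo luminescence; CellTiter-Fluor fluorescence measured in parallel for cytotoxicity.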

[9] = target: Androgen receptor (Homo sapiens) (UniProt P10275); assay: qHTS assay to identify small molecule antagonists of the androgen receptor (AR) signaling pathway (AID 743035; active = well fitted inhibition curve with a large enough effect in the signal ratio in the repeat runs, not every such curve was filed as active; the % refers to the signal ratio; also: potency is read from the fitted curve at half-maximal effect)
Method in brief: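 HEK293 cells stably carrying UAS-beta-lactamase reporter, 2,000/well, given compounds plus R1881 agonist and incubated 16 h at 37C. LiveBLAzer B/G FRET substrate then added for 2 h at room temperature before fluorescence reading.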

[10] = target: Androgen receptor (Homo sapiens) (UniProt P10275); assay: qHTS assay to identify small molecule agonists of the androgen receptor (AR) signaling pathway (AID 743036; active = well fitted activation curve with a large enough effect in the signal ratio in the repeat runs, with a control signal flat, not every such curve was filed as active; the % refers to the signal ratio)
Method in brief: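 Beta-lactamase under UAS control, stably integrated in HEK293 GripTite cells, reports receptor activation. After 16 h compound treatment, cells received FRET substrate for 2 h at room temperature before fluorescence reading.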

Androgen receptor (Homo sapiens), sequence (P10275 whole entry, looked up): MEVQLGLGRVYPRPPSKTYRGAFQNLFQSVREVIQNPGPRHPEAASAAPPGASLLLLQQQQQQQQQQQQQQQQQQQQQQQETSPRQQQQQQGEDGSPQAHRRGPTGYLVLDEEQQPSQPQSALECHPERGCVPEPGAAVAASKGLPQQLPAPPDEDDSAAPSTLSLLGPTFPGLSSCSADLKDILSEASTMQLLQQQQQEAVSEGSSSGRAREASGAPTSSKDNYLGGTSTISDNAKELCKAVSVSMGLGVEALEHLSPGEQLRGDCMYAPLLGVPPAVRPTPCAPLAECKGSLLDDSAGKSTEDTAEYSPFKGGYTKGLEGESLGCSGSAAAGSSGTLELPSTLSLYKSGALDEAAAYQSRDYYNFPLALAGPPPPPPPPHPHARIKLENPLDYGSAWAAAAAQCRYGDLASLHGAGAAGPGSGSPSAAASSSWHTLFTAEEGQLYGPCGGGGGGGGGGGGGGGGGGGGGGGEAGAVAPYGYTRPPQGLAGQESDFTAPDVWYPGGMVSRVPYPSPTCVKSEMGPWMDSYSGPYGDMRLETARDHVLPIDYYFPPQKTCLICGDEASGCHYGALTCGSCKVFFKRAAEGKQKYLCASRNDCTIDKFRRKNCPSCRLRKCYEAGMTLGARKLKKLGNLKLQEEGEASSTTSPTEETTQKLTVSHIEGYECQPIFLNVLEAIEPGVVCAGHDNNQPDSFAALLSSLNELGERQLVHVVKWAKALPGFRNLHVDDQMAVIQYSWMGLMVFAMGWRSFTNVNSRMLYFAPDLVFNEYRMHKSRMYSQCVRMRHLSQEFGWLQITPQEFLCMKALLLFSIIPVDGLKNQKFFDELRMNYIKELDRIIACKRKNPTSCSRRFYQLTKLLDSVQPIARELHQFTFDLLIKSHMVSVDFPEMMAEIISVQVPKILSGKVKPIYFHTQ

SMILES | Potency [1] | Potency [2] | Potency [3] | Potency [4] | Potency [5] | Potency [6] | Potency [7] | Potency [8] | Potency [9] | Potency [10]
COc1c(C)c2c(c(O)c1C/C=C(\C)CCC(=O)O)C(=O)OC2 | inactive | 0.16 µM (active) | 0.16 µM (active) | 0.202 µM (active) | inactive |  |  |  |  | 
S=c1[nH]c2ccccc2s1 | inactive | 29.8 µM (active) and 61.1 µM (active) | 29.8 µM (active) and 66.6 µM (active) | 29.8 µM (active) and 64 µM (active) | inactive | inactive |  |  |  | 
Cc1cc2c(cc1C(F)(F)F)N(C(=O)Nc1ccc(Oc3cccnc3C)nc1)CC2 | inactive | 1.24 µM (active) | 0.781 µM (active) |  |  | inactive |  |  |  | 
N/C(=N\N=C\c1ccc(Cl)cc1)N/N=C/c1ccc(Cl)cc1 | inactive | inactive | inactive |  |  | inactive |  |  |  | 
O=C1c2ccccc2Cc2ccccc21 | inactive | inactive | inactive |  |  | inactive |  |  |  | 
Cc1nc(-c2ccc3c(c2)CCN(CCC2CCC(NC(=O)/C=C/c4ccc(F)cc4)CC2)CC3)no1 (centres undefined) | inactive | 0.386 µM (active) | 0.687 µM (active) | 0.546 µM (active) | inactive |  | inactive | inactive |  | 
CCc1cc(Cc2cc(CC)cc(C(C)(C)C)c2O)c(O)c(C(C)(C)C)c1 | 11 µM (active) | 21.7 µM (active) | 19.3 µM (active) |  | inactive | 24.5 µM (active) | inactive |  | 13.8 µM (active) | 
C[C@H]1[C@H]2CC[C@H]3[C@@H]4CC=C5C[C@@H](N(C)C)CC[C@]5(C)[C@H]4CC[C@]23CN1C | inactive | 15 µM (active) | 11.9 µM (active) |  | inactive | inactive | inactive |  |  | inactive
Cc1cccc2c1cc1ccc3cccc4ccc2c1c34 | inactive | inactive | inactive |  | inactive | inactive |  |  |  | 
COc1cc(/C=C/C(=O)O[C@H]2CC[C@]34C[C@]35CC[C@]3(C)[C@@H]([C@H](C)CCC=C(C)C)CC[C@@]3(C)[C@@H]5CC[C@H]4C2(C)C)ccc1O | inactive | inactive | inactive | inactive | inactive | inactive |  |  |  | 
CCCCCCCC/C=C/CCCCCCCC1=NCCN1CCO | 49 µM (active) | 12.2 µM (active) | 13.7 µM (active) | 13.7 µM (active) | inactive |  | inactive | inactive | 49 µM (active) | 
CCCC1O[C@@H]2C[C@H]3[C@@H]4CCC5=CC(=O)C=C[C@]5(C)[C@H]4[C@@H](O)C[C@]3(C)[C@]2(C(=O)CO)O1 (some centres undefined) | inactive | inactive | inactive and 48.6 µM (active) | inactive and 68.7 µM (active) and 54.5 µM (active) | inactive | inactive |  |  |  | 
CCOc1nc2cccc(C(=O)OC(C)OC(=O)OC3CCCCC3)c2n1Cc1ccc(-c2ccccc2-c2nn[nH]n2)cc1 (centres undefined) | 38.9 µM (active) | 34.3 µM (active) | 19.3 µM (active) |  |  | 30.9 µM (active) |  |  |  | 
Fc1ccc([C@@H]2CCNC[C@H]2COc2ccc3c(c2)OCO3)cc1 | inactive | 3.76 µM (active) | 7.5 µM (active) |  | 18.8 µM (active) | 8.49 µM (active) | inactive | 21.1 µM (active) | 13.4 µM (active) | 
Clc1ccccc1C(c1ccccc1)(c1ccccc1)n1ccnc1 | inactive | 5.07 µM (active) and 5.45 µM (active) | 10.1 µM (active) and 15.4 µM (active) | 8.04 µM (active) and 3.44 µM (active) | inactive | 54.9 µM (active) |  |  |  | 
CCCCCCCCCCn1cc[n+](CCCCCCCCCC)c1C | 13.8 µM (active) | 0.273 µM (active) | 0.109 µM (active) |  | 24.4 µM (active) | 4.37 µM (active) | inactive | 2.17 µM (active) |  | 
CCCCCCCCCCCCCCCC[N+](C)(C)CCN(Cc1ccc(OC)cc1)c1ncccn1 | inactive | 1.6 µM (active) | 2.02 µM (active) | 2.27 µM (active) | inactive | inactive |  |  |  | 
CCN1/C(=C/C=C/c2sc3ccccc3[n+]2CC)Sc2ccccc21 | 21.3 µM (active) | 0.0266 µM (active) | 0.0298 µM (active) |  |  | 3.01 µM (active) |  |  |  | 

SMILES | Potency [1] | Potency [2] | Potency [3] | Potency [4] | Potency [5] | Potency [6] | Potency [7] | Potency [8] | Potency [9] | Potency [10]
CC(=O)S[C@@H]1CC2=CC(=O)CC[C@]2(C)[C@H]2CC[C@@]3(C)[C@@H](CC[C@@]34CCC(=O)O4)[C@H]12 | 49 µM (active) | 7.5 µM (active) and 6.11 µM (active) | 9.44 µM (active) and 6.11 µM (active) |  | inactive | inactive |  |  |  | 
Oc1ccc2cc(SSc3ccc4cc(O)ccc4c3)ccc2c1 | inactive | 24.3 µM (active) | 19.4 µM (active) and 21.7 µM (active) | 24.4 µM (active) and 27.3 µM (active) | inactive |  |  |  |  | 
C[C@H](CCC(=O)O)[C@H]1CC[C@H]2[C@@H]3CC[C@@H]4C[C@H](O)CC[C@]4(C)[C@H]3CC[C@]12C | inactive | inactive | inactive | inactive | inactive | inactive |  |  |  | 
Cc1onc(-c2ccccc2Cl)c1C(=O)N[C@@H]1C(=O)N2[C@@H]1SC(C)(C)[C@@H]2C(=O)O | inactive | inactive | inactive | inactive | inactive |  |  |  |  | 
C=CC(=O)OCCn1c(=O)n(CCOC(=O)C=C)c(=O)n(CCOC(=O)C=C)c1=O | inactive | 2.73 µM (active) | 2.43 µM (active) |  |  | 15.5 µM (active) |  |  |  | 
CCN(Cc1cccnc1)C(=O)c1cccc(Cl)c1[C@]1(C)C(=O)N(Cc2ccc(OC)cc2OC)c2ccc(Cl)cc21 | inactive | 5.09 µM (active) | 7.19 µM (active) | 5.09 µM (active) |  |  | inactive | 12.8 µM (active) |  | 
O=C1c2c(O)ccc(Nc3ccc(CCO)cc3)c2C(=O)c2c([N+](=O)[O-])ccc(O)c21 | inactive | 61.1 µM (active) | 61.1 µM (active) | 27.3 µM (active) | inactive |  | inactive |  |  | inactive
CCCCCCCCCCCC(=O)NCCCN(C)C | 30.9 µM (active) | 6.11 µM (active) | 10.9 µM (active) |  |  | 43.6 µM (active) | inactive |  |  | 
Nc1c(Cl)cc(Cl)cc1Cl | inactive | inactive | inactive | inactive | inactive | inactive |  |  |  | 
COc1cc(-c2nc(NC(=O)c3cc4cc(C)cc(C)c4n3CC(=O)O)sc2CCC2CCCCC2)c(OC)cc1Cl | 14.2 µM (active) | 35.3 µM (active) | 22.3 µM (active) | 22.3 µM (active) |  |  | inactive |  | 5.65 µM (active) | 
Cc1cccc(S(=O)(=O)O)c1C | inactive | inactive | inactive | inactive | inactive | inactive |  |  |  | 
CC(C)(C)CC(C)(C)c1ccc(OCCOCC[N+](C)(C)Cc2ccccc2)cc1 | 19.5 µM (active) | 668 nM (active) and 1.53 µM (active) | 841 nM (active) and 968 nM (active) | 1.06 µM (active) and 1.93 µM (active) | 24.8 µM (active) and 38.5 µM (active) | 21.3 µM (active) and 7.75 µM (active) |  |  |  | 
O=C(OCC(COC(=O)c1ccccc1)(COC(=O)c1ccccc1)COC(=O)c1ccccc1)c1ccccc1 | inactive | inactive | inactive | inactive | inactive | inactive |  |  |  | 
O=[N+]([O-])c1ccccc1Nc1ccccc1 | inactive | inactive | inactive | inactive | inactive | inactive |  |  |  | 
CCCCCCCC[P+](CCCCCCCC)(CCCCCCCC)CCCCCCCC | 6.13 µM (active) | 5.42 µM (active) | 5.42 µM (active) | 5.42 µM (active) | 6.08 µM (active) | 0.971 µM (active) |  |  |  | 
O=C1C=CC(=O)N1c1ccc(Cc2ccc(N3C(=O)C=CC3=O)cc2)cc1 |  | 0.969 µM (active) | 1.22 µM (active) | 1.54 µM (active) |  | 17.4 µM (active) |  |  |  | 
Nc1ccc2c3c(cccc13)-c1ccccc1-2 |  | 61.8 µM (active) | 27.6 µM (active) | 55 µM (active) |  | inactive | inactive | inactive |  | 
